# Screening results: PubChem BioAssay, National Center for Advancing Translational Sciences (NCATS)
# Most compounds without a hit are left out; they make up all but 19% or so of the library.
# S-ASM inh: human S-ASM enzyme inhibition; P17405; placental ASM, HMU-PC fluorogenic substrate, 60 min; Potency, µM (series often up to 57.5 µM), inactives show at the top dose activity change, negative = inhibition, most hits filed as inhibitors; 0.006% of 340,000 active; AID 504937; also: potency is read from the fitted curve at half-maximal effect
# Target sequence (P17405 47-631 limits assumed): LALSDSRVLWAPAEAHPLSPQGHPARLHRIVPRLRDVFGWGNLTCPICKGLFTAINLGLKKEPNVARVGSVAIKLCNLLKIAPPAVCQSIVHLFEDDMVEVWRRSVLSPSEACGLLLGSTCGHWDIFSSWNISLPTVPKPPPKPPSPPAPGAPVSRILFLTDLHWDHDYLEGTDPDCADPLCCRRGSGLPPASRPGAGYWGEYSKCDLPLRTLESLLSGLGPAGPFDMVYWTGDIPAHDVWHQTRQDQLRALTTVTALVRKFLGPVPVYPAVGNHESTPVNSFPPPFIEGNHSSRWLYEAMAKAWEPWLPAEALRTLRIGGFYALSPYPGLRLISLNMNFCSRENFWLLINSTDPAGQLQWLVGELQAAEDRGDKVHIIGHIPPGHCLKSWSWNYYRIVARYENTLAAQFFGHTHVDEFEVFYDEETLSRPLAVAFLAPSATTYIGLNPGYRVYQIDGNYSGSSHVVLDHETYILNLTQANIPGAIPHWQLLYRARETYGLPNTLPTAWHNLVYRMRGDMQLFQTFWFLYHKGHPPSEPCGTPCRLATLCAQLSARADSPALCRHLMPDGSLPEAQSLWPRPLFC
#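 HMU-PC0 cleavage (9 uM final) by human placental ASM, 60 min at 37 °C following 10 min compound exposure at RT; stopped at pH 10, fluorescence Ex 386/Em 447 nm.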
# TGFb inhibitor: blocks TGF-b signaling | HepG2 CAGA-GFP TGF-b/SMAD3 reporter, GFP fluorescence, 18 h; TGF-beta stimulated, 500 pg/mL final | Potency, µM (top dose mostly 46.1 µM), for inactives: at the top dose activity, negative = inhibition, actives largely listed as inhibitors | 1.2% of 410,000 active | AID 588855; also: potency is read from the fitted curve at half-maximal effect; % is scaled to controls: 0 for no effect and ±100 for the full control effect; nearly all actives have a fitted effect of over 65% in size
#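 HEPG2 CAGA-GFP reporter cells (1000/well, DMEM with 1% FBS) received compounds, then recombinant TGF-beta at 500 pg/mL final for 18 hours at 37 degrees C. Per-cell GFP summed per well was normalised to unstimulated and stimulated DMSO controls before curve fitting.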
# HepG2 viability: HepG2 cytotoxicity, counter-screen for TGF-b inhibitors. HepG2 CAGA-GFP viability, ATP luminescence, 18 h. Potency, µM (top dose mostly 46.1 µM), without a hit: at the highest dose activity change, negative = cytotoxicity, most hits filed as cytotoxic. 0.76% of 410,000 active; also: potency is read from the fitted curve at half-maximal effect
#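 CellTiter-Glo luminescence gave cytotoxicity after 18 hours at 37 degrees C. The cells were HepG2 CAGA-GFP in 1% FBS DMEM, stimulated with 500 pg/mL TGF-beta after compound addition. %Activity was normalised to no-cell wells (complete cell-killing) and DMSO (no toxicity), and curves were fitted and classified.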
# DT40 TDP1 CPT: growth inhibition of DT40 Tdp1-/-;hTDP1 cells with camptothecin (screen for TDP1 inhibitors) | 12% of 420,000 active | chicken DT40 Tdp1-/-;hTDP1 cells + 20 nM CPT, ATP luminescence, 48 h | Potency, µM (doses to about 46.2 µM), without a hit: at the top dose activity change, negative = growth inhibition, actives largely listed as inhibitors; also: potency is read from the fitted curve at half-maximal effect; % is scaled to controls: 0 for no effect and ±100 for the full control effect; nearly all actives have a fitted effect of over 55% in size
#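 Cell growth measured by CellTiter-Glo luminescence after a minimum 48 h, 37 C compound exposure with 20 nM CPT in Tdp1-knockout DT40 cells stably expressing hTDP1, seeded 400/well; qHTS titration format.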
# IL-1B inflam inh: inflammasome signaling inhibition, IL-1 beta readout; THP-1 LPS/ATP IL-1B secretion, AlphaLISA, 16 h; stronger effect = lower value; activity change, % at 57.5 µM; 4.7% of 360,000 active; in the data active = activity change below about -50%; inconclusive = mostly about -30% to -49%; also: % is scaled to controls: 0 for no effect and ±100 for the full control effect
#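 Secreted IL-1B measured by AlphaLISA bead assay after 16 h compound exposure of THP-1 cells; compounds (final up to 57.5 uM) added 1 h before LPS (250 ng/mL) and ATP (1.25 mM) stimulation; lower signal means less secretion.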
# TDP1 cell noCPT: qHTS for Inhibitors of human tyrosyl-DNA phosphodiesterase 1 (TDP1): qHTS in cells in absence of CPT; Potency, µM (highest dose often 46.2 µM), for the others: at the top dose activity change, negative = growth inhibition, hits mostly inhibitors; DT40 Tdp1-/- hTDP1 cells, no CPT, ATP luminescence, 48 h; 15% of 420,000 active; also: potency is read from the fitted curve at half-maximal effect; % is scaled to controls: 0 for no effect and ±100 for the full control effect; nearly all actives have a fitted effect of over 55% in size
#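 Growth kinetics read by CellTiter-Glo luminescence after ≥48 hr at 37 °C. Cells: DT40 Tdp1-/- stably carrying human TDP1, 400 per well, compound exposure in the absence of CPT (DMSO vehicle).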
# The depositor's hits bear a star; ? = inconclusive; nt = no result shown. Unless noted, calls follow the shape of the dose curve; as a rule, active = well fitted curve in the direction sought with a large enough effect; inconclusive = small, poorly fitted or top-dose-only effect, or another doubt; inactive = no such curve, though single readings can be large; an effect the other way counts as inactive or inconclusive.
SMILES,S-ASM inh,TGFb inhibitor,HepG2 viability,DT40 TDP1 CPT,IL-1B inflam inh,TDP1 cell noCPT
CCCCn1c(SCC(=O)c2ccc(O)c(O)c2)nc2ccsc2c1=O,-5%,?,-8%,15µM*,1,23µM*
COc1ccc(CNC(=O)CSc2ncc3c(n2)-c2cc(Cl)ccc2N(Cc2ccccc2)S3(=O)=O)cc1OC,nt,-9%,-9%,15µM*,nt,12µM*
O=C(CN1C(=O)NC2(CCCCC2)C1=O)N1CCN(S(=O)(=O)c2ccc(F)cc2)CC1,0%,-1%,6%,-8%,3,-2%
CCOCC(=O)Nc1cc(S(=O)(=O)N2CCOCC2)ccc1N1CCCCC1,-4%,3%,-10%,15µM*,8,16µM*
CNC(=O)c1nnsc1S(=O)c1ccc(Cl)cc1 (stereo unspecified),-1%,?,-116%,0.41µM*,-105*,0.65µM*
CCCOc1ccccc1C1NC(=O)NC(C)=C1C(=O)OCc1ccccc1 (stereo unspecified),-7%,0%,-2%,23µM*,-71*,?
O=C(Nc1ccc(Cl)cc1F)c1cc(S(=O)(=O)NCc2ccc3c(c2)OCO3)ccc1F,nt,-27%,-32%,?,nt,-8%
OC1(Cc2cc(-c3ccccc3)no2)CCN(CCCc2ccccc2)CC1,3%,-8%,-44%,?,-29,?
CCOC(=O)c1cccc(NC(=O)CSc2ncc3c(n2)-c2ccc(Cl)cc2N(Cc2ccccc2)S3(=O)=O)c1,nt,-21%,-8%,?,nt,1.5µM*
CC1(C)OB(c2cnc(C#N)nc2)OC1(C)C,nt,nt,nt,3%,nt,-11%
CNC(=S)N/N=C/c1ccccc1Cl,-2%,6%,4%,?,-50*,?
Cc1cc(=O)oc(C)c1C(=O)NC1CCCCCCC1,0%,7%,6%,-7%,-7,-1%
COc1cccc(NC(=O)OCCN2CCN(Cc3ccccc3)CCC2=O)c1,-1%,?,-7%,-21%,20,-6%
COc1ccc(-c2ccc(/C=N/NC(=O)Cc3nnc(N)s3)o2)cc1Cl,121%,-8%,-18%,?,-16,18µM*
Cc1ccc(NCc2nc3ccccc3n2C)c(C)c1,-3%,-7%,-25%,?,-17,?
COc1ccccc1N1CCN(C(=O)CCNS(=O)(=O)c2ccc(Br)s2)CC1,-1%,?,-6%,23µM*,-6,18µM*
CN(C)CCCN(C(=O)c1ccc(C(=O)c2ccccc2)cc1)c1nc2c(F)cccc2s1,-11%,?,-29%,-28%,?,-12%
COc1ccccc1S(=O)(=O)N(C)C[C@H]1OCc2cnnn2CCCC(=O)N([C@@H](C)CO)C[C@@H]1C,nt,-3%,-3%,1%,13,-5%
COC(=O)c1ccc2nc(-c3ccc(F)cc3)c(Cc3ccc(OC)cc3C)n2c1,nt,2%,10%,?,-12,?
COc1ccc(N(Cc2cc3ccccc3[nH]c2=O)S(=O)(=O)c2ccc(C)cc2)cc1,-9%,-3%,-20%,?,-14,?
Cc1ccc(NC(=O)CN(C)C(=O)c2ccc(OCc3cn4ccccc4n3)cc2)cc1,-1%,2%,-3%,?,32,-22%
O=C(NN1CCN(Cc2ccccc2)CC1)c1ccc(N2CCOCC2)c([N+](=O)[O-])c1,-4%,2%,1%,0%,39,?
